{"source": "paper PMC4336329", "about": "(PLoS ONE, 2015)", "note": "The whole screen tested about 310,000 compounds, of which about 2,200 (0.71%) showed an effect of 50% or more. Effects have a minus sign here. The full list was thinned out, with strong results kept by preference."}
{"molecular_target": "human ether-à-go-go-related gene (hERG) potassium channel (human, UniProt Q12809)", "sequence (Q12809 whole entry, looked up)": "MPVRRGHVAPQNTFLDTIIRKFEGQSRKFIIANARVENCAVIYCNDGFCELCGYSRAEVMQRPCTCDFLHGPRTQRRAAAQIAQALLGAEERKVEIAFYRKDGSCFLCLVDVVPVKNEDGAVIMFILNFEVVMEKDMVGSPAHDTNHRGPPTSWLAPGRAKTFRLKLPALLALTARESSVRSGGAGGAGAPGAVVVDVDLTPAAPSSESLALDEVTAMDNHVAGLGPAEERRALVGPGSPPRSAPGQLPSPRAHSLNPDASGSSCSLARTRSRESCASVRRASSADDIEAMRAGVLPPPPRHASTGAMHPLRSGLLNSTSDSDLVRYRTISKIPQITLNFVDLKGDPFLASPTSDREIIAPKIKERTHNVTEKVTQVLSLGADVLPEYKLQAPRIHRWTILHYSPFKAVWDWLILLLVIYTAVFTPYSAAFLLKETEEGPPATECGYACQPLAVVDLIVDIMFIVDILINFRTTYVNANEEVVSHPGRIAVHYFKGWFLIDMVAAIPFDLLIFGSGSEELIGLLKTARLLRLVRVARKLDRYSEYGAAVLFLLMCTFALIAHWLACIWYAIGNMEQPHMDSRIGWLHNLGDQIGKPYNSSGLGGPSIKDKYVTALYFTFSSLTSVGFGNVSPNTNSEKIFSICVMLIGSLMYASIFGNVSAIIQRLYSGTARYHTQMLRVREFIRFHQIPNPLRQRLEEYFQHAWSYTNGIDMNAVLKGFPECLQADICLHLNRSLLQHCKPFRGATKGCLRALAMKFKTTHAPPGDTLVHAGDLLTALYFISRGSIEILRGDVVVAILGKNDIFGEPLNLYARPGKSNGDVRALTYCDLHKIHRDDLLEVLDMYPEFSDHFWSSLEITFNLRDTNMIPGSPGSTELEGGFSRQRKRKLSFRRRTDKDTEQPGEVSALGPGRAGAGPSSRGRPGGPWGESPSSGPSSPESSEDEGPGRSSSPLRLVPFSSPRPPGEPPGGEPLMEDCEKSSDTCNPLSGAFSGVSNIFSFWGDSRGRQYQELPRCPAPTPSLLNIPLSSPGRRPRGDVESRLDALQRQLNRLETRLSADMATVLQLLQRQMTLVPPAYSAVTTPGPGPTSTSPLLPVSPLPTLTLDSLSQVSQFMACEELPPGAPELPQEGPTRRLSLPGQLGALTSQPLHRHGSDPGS", "test": "primary screen, population patch clamp on CHO cells stably expressing hERG; higher = less effect of the substance", "description": "Briefly, Chinese hamster ovary (CHO) cells stably expressing the hERG channel were dislodged from tissue culture flasks and dispensed into PPC plates. […] During the recording, background leak currents were estimated by a 100 ms step to -80 mV from an initial holding potential of -70 mV and subtracted from the subsequent current measurement. The campaign was conducted in two phases using slight differences in recording protocol. In the first phase, the initial voltage pulse used a 100 ms step to -30 mV from a holding potential of -70 mV, a 2 s conditioning step to +25 mV, and a 2 s test step to -30 mV. During the second phase of the screen, the potential during the conditioning step was raised to +45 mV. In both phases of the campaign, a secondary voltage pulse was applied using the same parameters as the second phase initial pulse. The initial and secondary pulses were applied in the absence of compound, and upon application of 1 μM and 10 μM test concentrations. Small molecule effects on hERG current density were quantified by […].", "units": {"hERG current change (%, negative = inhibition) at 1uM": "%"}}
{"smiles": "COc1cc(CN2CCN(c3ccccc3F)CC2)cc(OC)c1O", "hERG current change (%, negative = inhibition) at 1uM": 2.78}
{"smiles": "N#Cc1cc([N+](=O)[O-])ccc1N1CCCC1", "hERG current change (%, negative = inhibition) at 1uM": -12.3}
{"smiles": "COc1ccccc1C1=NOC(C(=O)N2CCN(C(=O)c3ccco3)CC2)C1", "note": "(stereo not drawn)", "hERG current change (%, negative = inhibition) at 1uM": 8.33}
{"smiles": "CCCCN(C)Cc1c(C)[nH]c2ccccc2c1=O", "hERG current change (%, negative = inhibition) at 1uM": -8.8}
{"smiles": "CS(=O)(=O)N(CC(=O)N1CCN(Cc2ccccc2)CC1)c1cccc([N+](=O)[O-])c1", "hERG current change (%, negative = inhibition) at 1uM": -73.1}
{"smiles": "Cc1ccc(Sc2ncccc2C(=O)O)cc1C", "hERG current change (%, negative = inhibition) at 1uM": 15.6}
{"smiles": "Cl.Clc1ccc(OCCCCN2CCc3ccccc3C2)cc1", "hERG current change (%, negative = inhibition) at 1uM": -8.64}
{"smiles": "CC(=O)N1CCN(CC(=O)Nc2cc([N+](=O)[O-])ccc2Cl)CC1", "hERG current change (%, negative = inhibition) at 1uM": 1.54}
{"smiles": "c1ccc2c(N3CCCCC3)nc(N3CCCC3)nc2c1", "hERG current change (%, negative = inhibition) at 1uM": -64.6}
{"smiles": "CC(NC(=O)c1cccnc1)C(c1cccs1)N1CCN(C)CC1", "note": "(stereo not drawn)", "hERG current change (%, negative = inhibition) at 1uM": 8.63}
{"smiles": "COc1cnn(Cc2ccccc2)c(=O)c1SCc1ccccc1", "hERG current change (%, negative = inhibition) at 1uM": -2}
{"smiles": "Cc1ccc(CS(=O)(=O)CCC(=O)NCCC(C)C)cc1", "hERG current change (%, negative = inhibition) at 1uM": 6.06}
{"smiles": "CC(=O)Oc1cc2c(cc1Cl)C1(CC(c3ccccc3Cl)O2)CC(C)(C)NC(=S)N1", "note": "(stereo not drawn)", "hERG current change (%, negative = inhibition) at 1uM": 4.5}
{"smiles": "Cc1ccc(C(=O)c2c3ccc([N+](=O)[O-])cc3[n+]([O-])n2CCC[NH3+])cc1.O=C([O-])C(F)(F)F", "hERG current change (%, negative = inhibition) at 1uM": -14.7}
{"smiles": "COc1cc(OC)cc(C(=O)N2CCC(C(=O)Nc3ccc4c(c3)OCCO4)CC2)c1", "hERG current change (%, negative = inhibition) at 1uM": 12.5}
{"smiles": "COc1ccc(N2CCN(C(=O)c3cccc(Br)c3)CC2)c([N+](=O)[O-])c1", "hERG current change (%, negative = inhibition) at 1uM": -85.9}
{"smiles": "CC(C)Cc1cc(CN2CCC(CO)(Cc3cccc(C(F)(F)F)c3)CC2)[nH]n1", "hERG current change (%, negative = inhibition) at 1uM": -66}
{"smiles": "CCOC(=O)CNC(=O)CSc1nnnn1-c1ccc(C)c(C)c1", "hERG current change (%, negative = inhibition) at 1uM": 0.993}
{"smiles": "C[n+]1c2n(c3ccccc31)N=C(c1cc(C(C)(C)C)c(O)c(C(C)(C)C)c1)CS2.[Br-]", "hERG current change (%, negative = inhibition) at 1uM": -63.5}
{"smiles": "CCCNC(=O)CCC(NS(=O)(=O)c1ccc(C)cc1)C(=O)NCCC", "note": "(stereo not drawn)", "hERG current change (%, negative = inhibition) at 1uM": 7.66}
{"smiles": "CCc1nc2c(nnn2Cc2ccc(F)cc2)c(=O)[nH]1", "hERG current change (%, negative = inhibition) at 1uM": 1.79}
{"smiles": "Cc1nn(CC(=O)c2cccc(Cl)c2)c(C)c1[N+](=O)[O-]", "hERG current change (%, negative = inhibition) at 1uM": 6.41}
{"smiles": "CCOC(=O)C1(Cc2ccccc2)CCN(Cc2cccc3nccnc23)CC1", "hERG current change (%, negative = inhibition) at 1uM": -10.3}
{"smiles": "N/C(Cc1ccc([N+](=O)[O-])cc1)=N\\OC(=O)c1ccc2ccccc2c1", "hERG current change (%, negative = inhibition) at 1uM": 4.74}
{"smiles": "O=C(/C=C/c1ccc(S(=O)(=O)NCc2ccco2)cc1)N1CCN(c2ccccc2)CC1", "hERG current change (%, negative = inhibition) at 1uM": 5.15}
{"smiles": "CC1CCCN(CCCNC(=O)c2nn(C)c3c2CSc2ccccc2-3)C1", "note": "(stereo not drawn)", "hERG current change (%, negative = inhibition) at 1uM": -66.2}
{"smiles": "O=C(Nc1ccc(F)cc1)N(Cc1cccs1)Cc1cc2cc3c(cc2[nH]c1=O)OCO3", "hERG current change (%, negative = inhibition) at 1uM": 16.6}
{"smiles": "O=[N+]([O-])c1ccc(OCC(O)CN2CCN(c3ccccc3F)CC2)cc1", "note": "(stereo not drawn)", "hERG current change (%, negative = inhibition) at 1uM": -77.6}
{"smiles": "Cc1ccc(CNC(=O)N2CCN(c3ccc(C)cc3)CC2)cc1", "hERG current change (%, negative = inhibition) at 1uM": 14.1}
{"smiles": "COc1ccc(S(=O)(=O)N2CCCC2CNC(=O)C(=O)NC2CCCCCC2)cc1", "note": "(stereo not drawn)", "hERG current change (%, negative = inhibition) at 1uM": -3.96}
{"smiles": "COc1ccc(CNC(=O)C2(CC3CC(c4ccccc4)=NO3)CCN(C(=O)c3cccc(O)c3)CC2)cc1", "note": "(stereo not drawn)", "hERG current change (%, negative = inhibition) at 1uM": 8.84}
{"smiles": "CCOC(=O)C1(CCCc2ccccc2)CCN(C(=O)COC)CC1", "hERG current change (%, negative = inhibition) at 1uM": 10.5}
{"smiles": "COc1cccc(C2CNC3(CCCC(C)C3)c3[nH]c4ccccc4c32)c1OC.Cl", "note": "(stereo not drawn)", "hERG current change (%, negative = inhibition) at 1uM": 8.05}
{"smiles": "Cc1cccc2nc(-c3ccco3)c(Nc3ccc4c(c3)OCO4)n12", "hERG current change (%, negative = inhibition) at 1uM": 5.48}
{"smiles": "CC(CCN1CCC(n2nccc2NC(=O)c2ccccc2Cl)CC1)c1ccccc1", "note": "(stereo not drawn)", "hERG current change (%, negative = inhibition) at 1uM": -85.1}
{"smiles": "Nc1nc(NCc2ccco2)nc(Nc2cccc(F)c2)c1[N+](=O)[O-]", "hERG current change (%, negative = inhibition) at 1uM": 18.1}
{"smiles": "O=C(COC(=O)Cc1cccc(C(F)(F)F)c1)NC1CC1", "hERG current change (%, negative = inhibition) at 1uM": 10.7}
{"smiles": "CCCNC(=O)COc1coc(CN2CCN(Cc3ccccc3)CC2)cc1=O", "hERG current change (%, negative = inhibition) at 1uM": 15.2}
{"smiles": "O=C1Nc2ccc(Cl)cc2/C1=C/C1CC=CCC1", "note": "(stereo not drawn)", "hERG current change (%, negative = inhibition) at 1uM": 7.83}
{"smiles": "Cc1ccc(OC(=O)c2ccc3nc(C)sc3c2)cc1", "hERG current change (%, negative = inhibition) at 1uM": 10}
{"smiles": "COc1ccccc1CCNC(C)CCc1ccc(O)cc1", "note": "(stereo not drawn)", "hERG current change (%, negative = inhibition) at 1uM": -10.8}
{"smiles": "O=C(NCCN1CCCCC1)c1cc(OCC(F)(F)F)ccc1OCC(F)(F)F", "hERG current change (%, negative = inhibition) at 1uM": -17.2}
{"smiles": "CC(C)c1cccc(C(C)C)c1NC(=O)CN1C(=O)NC2(CCCCCCC2)C1=O", "hERG current change (%, negative = inhibition) at 1uM": 8.87}
{"smiles": "CC(=O)Nc1ccc2oc(C)nc2c1", "hERG current change (%, negative = inhibition) at 1uM": 22.4}
{"smiles": "CCc1cccc2c(C=C(C#N)C#N)cn(CC(=O)N3CCCC3)c12", "hERG current change (%, negative = inhibition) at 1uM": 2.04}
{"smiles": "O=C(Nc1ccccc1)c1ccc[n+](Cc2ccc([N+](=O)[O-])cc2)c1.[Br-]", "hERG current change (%, negative = inhibition) at 1uM": 5.28}
{"smiles": "COc1ccc(-n2c(Cc3cccn3C)nnc2SCC(=O)Nc2ccccc2OC)cc1", "hERG current change (%, negative = inhibition) at 1uM": -4.23}
{"smiles": "Cc1cccn2c(=O)c3cc(C#N)c(=NC(=O)c4cccs4)n(CCCOC(C)C)c3nc12", "hERG current change (%, negative = inhibition) at 1uM": -26.1}
{"smiles": "CC1=CCC(C(=O)O)C(C(=O)Nc2cccnc2)C1", "note": "(stereo not drawn)", "hERG current change (%, negative = inhibition) at 1uM": 5.97}
{"smiles": "CC(C)(C)OC(=O)N[C@@H](Cc1ccccc1)c1nnc(S(=O)(=O)Cc2ccccc2)o1", "hERG current change (%, negative = inhibition) at 1uM": 5.19}
{"smiles": "Cc1cc2oc(=O)cc(CN3CCC(C)CC3)c2cc1C", "hERG current change (%, negative = inhibition) at 1uM": 12.8}
{"smiles": "Cc1ccc(NC(=O)CCN2CCN(C/C=C/c3ccccc3)CC2)cc1C.Cl", "hERG current change (%, negative = inhibition) at 1uM": -53.2}
{"smiles": "COC(=O)C(CCCCNC(=O)c1ccc([N+](=O)[O-])cc1)NC(=O)c1ccc([N+](=O)[O-])cc1", "note": "(stereo not drawn)", "hERG current change (%, negative = inhibition) at 1uM": -84.2}
{"smiles": "Nc1nc(N2CCCCC2)nc(N(c2ccccc2)c2ccccc2)n1", "hERG current change (%, negative = inhibition) at 1uM": 15.2}
{"smiles": "COc1ccc(OC)c(-c2cc(C(=O)NCc3ccc(Cl)cc3)no2)c1", "hERG current change (%, negative = inhibition) at 1uM": 12.1}
{"smiles": "CSc1ccc(CN2CCN(C(=O)COc3ccc(C)cc3)CC2)cc1.O=C(O)C(=O)O", "hERG current change (%, negative = inhibition) at 1uM": -19.3}
{"smiles": "CNC(=O)c1ccccc1NC(=O)c1ccc(C)c(S(=O)(=O)N2CCCCC2)c1", "hERG current change (%, negative = inhibition) at 1uM": -2.21}
{"smiles": "CCN(CC)CCNC(=O)c1cn(CC)c2ccc(S(=O)(=O)N(C)C3CCCCC3)cc2c1=O", "hERG current change (%, negative = inhibition) at 1uM": 9.42}
{"smiles": "CCOC(=O)C1CCN(C(=O)c2sc3ncnc(N4CCC(C)CC4)c3c2C)CC1", "hERG current change (%, negative = inhibition) at 1uM": -57.3}
{"smiles": "CCOC(=O)c1[nH]c2ccc(Br)cc2c1NC(=O)CCN1CCCC(C)C1", "note": "(stereo not drawn)", "hERG current change (%, negative = inhibition) at 1uM": -66.8}
